Molecules are shown by their SMILES. About 83,000 compounds went through this panel and 20% of them were active in at least one assay; those are over-represented in the sample as a whole.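 Testing used 96-well plates and a 48-hour single-concentration exposure. Example: -40 means 40% of the starting cells died.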 Values without a mark were called inactive. Active and inactive are the calls of the source. The calls were made as follows: active = growth percent below 10; inactive = the rest.

The record followed here is PubChem BioAssay (NCI).

Some test systems named below: HCT-15 colon; HT29 colon; SNB-19 CNS; U251 CNS; PC-3 prostate; SK-MEL-5 melanoma; UACC-62 melanoma; LOX IMVI melanoma; SK-MEL-28 melanoma; SNB-75 CNS.
Assay in all cases: NCI-60 one-dose screen, 48 h (100 = growth as untreated, 0 = no growth, -100 = all killed)
Holding throughout (settings): 10 µM unless noted

For the compound `CN1CCN(Cc2ccc(NC(=O)c3cncc(C#Cc4cnccc4C#N)c3)cc2C(F)(F)F)CC1`, the growth is 55% in the test on HCT-15 colon; 27.5% in the test on HT29 colon; 102% in the test on SNB-19 CNS; 77.3% in the test on U251 CNS; 91.7% in the test on PC-3 prostate; 54% in the test on SK-MEL-5 melanoma. Besides, the growth in the test with UACC-62 melanoma was 41.5%; in the test on LOX IMVI melanoma, 12.4%; with SK-MEL-28 melanoma, 30.1%.

Turning to `Cc1nn(-c2ccccc2)c(-n2ccnc2)c1/C=N/Nc1nc(-c2ccc(Cl)c(Cl)c2)cs1`, the growth with HCT-15 colon was 23.8%; in the test on HT29 colon, 17.1%; in the test with U251 CNS it was 53.1%; in the test with PC-3 prostate it was 28.8%; in the test with SK-MEL-5 melanoma, 26.5%; with UACC-62 melanoma, 71.4%. In addition, the growth is 20.1% in the test with LOX IMVI melanoma and 58.1% in the test on SK-MEL-28 melanoma.

As for `c1ccc(-c2nc3nonc3nc2-c2ccccc2)cc1`, the growth is 68.3% in the test on HCT-15 colon; 82.7% in the test with HT29 colon; 77.8% in the test with SNB-19 CNS; 58.3% with U251 CNS; 46.5% with PC-3 prostate; 63.8% in the test on SK-MEL-5 melanoma. The growth in the test with UACC-62 melanoma is 58.7%; with SK-MEL-28 melanoma it was 90.3%.

As to `Cc1ccc(-c2nc(N3CCN(CC(=O)Nc4ccc(Cl)cc4)CC3)c3ccccc3n2)cc1`, the growth is 79.9% with HCT-15 colon; 80.8% in the test on HT29 colon; 93.1% in the test with SNB-19 CNS; 92.5% in the test with U251 CNS; 80.6% in the test on PC-3 prostate; 89% in the test on SK-MEL-5 melanoma. Further, in the test with SK-MEL-28 melanoma, the growth was 99.8%.

Take `CCCCCCNC(=O)Oc1ccc(/C(=C(\C)c2ccc(OC)cc2)c2ccc(OCCN3CCCCC3)cc2)cc1`: the growth in the test with HCT-15 colon was 2.35% (active); with SNB-75 CNS, 69.4%; in the test on SNB-19 CNS it was 83.9%; in the test on U251 CNS, 54.4%; with PC-3 prostate it was 54.1%; with SK-MEL-5 melanoma it was 57.6%. For the same compound, the figures for the growth in the test on UACC-62 melanoma, in the test with LOX IMVI melanoma and in the test on SK-MEL-28 melanoma were 39.2%, 24.5% and 25.2%, respectively.

Take `O=C(Oc1cccc2ccccc12)Oc1cccc2ccccc12`: the growth is 106% in the test with HCT-15 colon; 118% in the test with HT29 colon; 94.6% in the test with SNB-75 CNS; 71.6% in the test with PC-3 prostate; 106% in the test with SK-MEL-5 melanoma; 99.2% in the test on LOX IMVI melanoma. The growth in the test with SK-MEL-28 melanoma is 118%.

Take `COc1nc2ccc(C)cc2cc1-c1nc2c(cnn2-c2ccc(Br)cc2)c(=O)[nH]1`: the growth in the test on HCT-15 colon is 40.5%; in the test with HT29 colon, 10.3%; in the test on SNB-75 CNS it was 25.9%; with PC-3 prostate it was 28.1%; in the test on SK-MEL-5 melanoma it was 51.1%; in the test on UACC-62 melanoma, 29.1%. Further, the growth in the test with LOX IMVI melanoma was 34.1%; in the test on SK-MEL-28 melanoma it was 39.3%.

Consider `COc1cc(/C=N/NC(=O)c2ccc(C)nc2)cc(OC)c1OC`, for which the growth with HCT-15 colon is 97.2%; in the test on HT29 colon it was 103%; with SNB-19 CNS it was 108%; in the test on U251 CNS, 102%; with PC-3 prostate, 98.1%; in the test with SK-MEL-5 melanoma, 96.3%. The growth is 86.7% in the test on UACC-62 melanoma and 117% with SK-MEL-28 melanoma.

For the compound `O=C(/C=C/c1sc(Cl)nc1Cl)c1ccccc1`, the growth is 30.4% with HCT-15 colon; 88.6% in the test on HT29 colon; 86.5% with SNB-75 CNS; 84.8% with PC-3 prostate; 102% in the test with SK-MEL-5 melanoma; 93.5% with UACC-62 melanoma. Besides, the growth in the test with LOX IMVI melanoma is 3.61% (active); with SK-MEL-28 melanoma it was 95.4%.

Turning to `O=c1c2cc(F)ccc2sc2c(N3CCNCC3)nc3ccccc3c12`, the growth with HCT-15 colon was -40.7% (active); in the test on HT29 colon it was -37.7% (active); with SNB-19 CNS it was 65.3%; in the test on U251 CNS, -24.2% (active); with PC-3 prostate, 48.7%; with SK-MEL-5 melanoma it was 76.8%. Besides, the growth with UACC-62 melanoma is 59.5%; with LOX IMVI melanoma it was -99.1% (active); in the test with SK-MEL-28 melanoma, 57.7%.

As to `CCC(C)(c1cc(C(C)(C)C)c(O)c(C(C)(C)C)c1)c1cc(C(C)(C)C)c(O)c(C(C)(C)C)c1`, the growth was 105% with HCT-15 colon; 96.3% in the test with HT29 colon; 104% in the test on SNB-19 CNS; 98.6% in the test with U251 CNS; 101% in the test with PC-3 prostate; 91.8% in the test on UACC-62 melanoma. The growth in the test with LOX IMVI melanoma is 103%; with SK-MEL-28 melanoma, 106%.

With `Cc1nc2cnc(N)c(C#Cc3cncc(C(=O)Nc4ccc(CN5CCN(C)CC5)c(C(F)(F)F)c4)c3)c2nc1C`, the growth with HCT-15 colon is 2.84% (active); in the test on HT29 colon, 7.18% (active); with SNB-19 CNS, 48.2%; with U251 CNS, 42.1%; in the test with PC-3 prostate, 29%; in the test on SK-MEL-5 melanoma it was 26.6%. For the same compound, the growth with UACC-62 melanoma is -19.7% (active); with LOX IMVI melanoma it was -88.8% (active); with SK-MEL-28 melanoma, -26.8% (active).

As to `CC1=NN(c2ccc(S(=O)(=O)O)cc2)C(=O)C1N=Nc1ccc(-c2ccc(N=Nc3ccc(OS(=O)(=O)c4ccc(C)cc4)cc3)c(S(=O)(=O)O)c2)cc1` (configuration not stated), the growth in the test on HCT-15 colon was 82.8%; in the test with HT29 colon it was 93.3%; with SNB-19 CNS, 104%; in the test on U251 CNS, 96.2%; with PC-3 prostate it was 86.3%; in the test on SK-MEL-5 melanoma, 104%. For the same compound, the growth is 92% with UACC-62 melanoma, 69.4% in the test with LOX IMVI melanoma and 103% with SK-MEL-28 melanoma.

Turning to `Cc1c(C(=O)NCCN2CCOCC2)cn2ncnc(Oc3ccc(NC(=O)Nc4ccc(Cl)c(C(F)(F)F)c4)cc3)c12`, the growth with HCT-15 colon was 21.8%; in the test with HT29 colon, 7.93% (active); in the test on SNB-75 CNS it was 22.4%; in the test with PC-3 prostate, 11.4%; in the test on UACC-62 melanoma, 14.8%; with LOX IMVI melanoma, -50.5% (active). Also, the growth with SK-MEL-28 melanoma is 16.1%.

With `COc1cc(C2CC(c3ccc(SC)cc3)=NN2C(C)=O)cc(OC)c1OC` (configuration not stated), the growth was 47.5% in the test with HCT-15 colon; 21.9% in the test on HT29 colon; 74.3% with SNB-19 CNS; 62.7% with U251 CNS; 58.3% in the test on PC-3 prostate; 70.2% in the test on SK-MEL-5 melanoma. Also, the growth in the test on UACC-62 melanoma was 57.9%; in the test with LOX IMVI melanoma, 62.3%; with SK-MEL-28 melanoma, 75.3%.

`CCCCCCNC(=O)Oc1ccc(/C(=C(\C)c2ccc(Cl)cc2)c2ccc(OCCCN(C)C)cc2)cc1`: the growth was 8.75% (active) in the test with HCT-15 colon; 0.63% (active) with HT29 colon; 79.8% in the test on SNB-19 CNS; 42% in the test with U251 CNS; 79.6% in the test with PC-3 prostate; 86.2% with SK-MEL-5 melanoma. Besides, the growth is 96.9% in the test with UACC-62 melanoma, 39.5% with LOX IMVI melanoma and 97.2% with SK-MEL-28 melanoma.
